Only some compounds are listed: those with a hit (about 1.6% of all), similar ones and a draw of the others.
KCNQ2 enhance: potentiators of rat KCNQ2 potassium channel; AID 2239, 2010; CHO-K1 KCNQ2, FluxOR thallium flux fluorescence; active compounds read high; Potassium voltage-gated channel subfamily KQT member 2 (Rattus norvegicus), O88943; B-score at 10 µM; 310,000 compounds, 0.54% hits;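 active means fluorescence ratio B-score at least 3 SD of library B-scores, with initial fluorescence B-score within 3 of them, cut at about 5.3 in these data; same plate scores as AID 2156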;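 further: B-score of peak minus minimum over baseline fluorescence ratio after K+ and Tl+ stimulus; positive B-score means potentiation of KCNQ2 with more thallium influx and brighter signal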
KCNQ2 inh: rat KCNQ2 potassium channel inhibitors, primary screen, cell-based, CHO-K1, FluxOR thallium flux, B-score. B-score at 10 µM. Potassium voltage-gated channel subfamily KQT member 2 (Rattus norvegicus), O88943. 310,000 compounds, 1.1% hits. 20 min; active compounds read low;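 active means fluorescence ratio B-score at most minus 3 library SDs, with starting brightness B-score within 2 library SDs, cut at about -5.5 in these data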
Kir21 confirm: mouse Kir2.1 channel blockers, retest, confirmation, cell-based, FluxOR thallium flux, duplicate; shares compounds with KCNQ2 enhance; Kir2.1-expressing cells, FluxOR thallium flux fluorescence; active compounds read low; Tl flux remaining, % of negative control (active compounds read low), % at 10 µM; 2,300 compounds, 41% hits;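 active means Primary-screen hit whose thallium flux fell at least 3 control SD below untreated wells in both duplicates, with normal baseline fluorescence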;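 further: 0% = blank wells without stimulus and 100% = stimulated no-compound controls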
HEK293 ctr: parental HEK293 activity in Kir2.1 inhibitor counter-screen. shares compounds with KCNQ2 enhance. parental HEK293 cells, FluxOR thallium flux fluorescence; 0% = unstimulated blank wells. FluxOR signal as % of negative control (100 = no effect), % at 10 µM. 2,300 compounds, 19% hits. AID 2105;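 active means dye signal at least 3 control SD above or below untreated wells in both duplicates, raw fluorescence within 3, either direction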;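 further: percent is based on the flux ratio of peak minus minimum fluorescence over baseline F0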
CHO-K1 Tl ctr: nonspecific thallium flux increase in parental CHO-K1, confirmation, counter-screen for KCNQ2 potentiator project, cell-based, FluxOR thallium flux, duplicate | shares compounds with KCNQ2 enhance | parental CHO-K1 cells, FluxOR thallium flux fluorescence; zero = vehicle mean+3SD, 100% = vehicle-minus-blank window | activity increase over 3SD of controls, % at 10 µM | 1,200 compounds, 43% hits | AID 2282, 2010;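 active means signal rise of at least 3 SD above the untreated control mean, in both duplicate wells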;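 further: counter screen of KCNQ2 potentiator hits so any rise reflects channel-independent effects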
KCNQ1 pot spec: human KCNQ1 channel potentiation off-target, confirmation, selectivity assay for KCNQ2 potentiator project, cell-based, CHO, FluxOR thallium flux; shares compounds with KCNQ2 enhance; CHO KCNQ1 stable, FluxOR thallium flux fluorescence; beyond 3SD, as % of vehicle-control signal; activation over 3SD threshold, % at 10 µM; 1,200 compounds, 28% hits; AID 2283, 2010;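 active means fluorescence ratio rise of at least 3 SD of vehicle wells above their mean, in both replicate wells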;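 further: 0% = vehicle mean plus 3 SD and 100% = vehicle minus unstimulated blank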
KCNQ2 pot confirm: rat KCNQ2 channel potentiators, confirmation, cell-based, CHO, FluxOR thallium flux, duplicate | shares compounds with KCNQ2 enhance | potentiation, less the hit threshold, % at 10 µM | 1,200 compounds, 68% hits | AID 2287, 2010 | CHO-KCNQ2 cells, FluxOR thallium flux fluorescence;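 active means fluorescence ratio rising 3 SD or more over the vehicle control mean in both replicates, plus primary screen hit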;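 further: peak minus minimum thallium fluorescence divided by baseline after K/Tl stimulus; 0% = vehicle mean plus 3 SD and 100% = vehicle minus unstimulated blank difference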
Kir21 spec: mouse Kir2.1 channel activation off-target, confirmation, selectivity assay for KCNQ2 potentiator project, cell-based, HEK293, FluxOR thallium flux. shares compounds with KCNQ2 enhance. HEK293 Kir2.1, FluxOR thallium flux fluorescence. activity over 3SD threshold, % at 10 µM. 1,200 compounds, 2% hits. AID 2345, 2010;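 active means fluorescence ratio rise of at least 3 SD above the vehicle-control mean, seen in both replicates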;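 further: 0% = vehicle mean plus 3 SD and 100% = vehicle minus no-stimulus blank window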
KCNQ2 W236L MoA: potentiators of retigabine-insensitive KCNQ2 W236L, mechanism study for KCNQ2 potentiator project, cell-based, rat KCNQ2 W236L, CHO, automated patch clamp; 940 compounds, 10% hits; current increase over 3SD of negative controls (%), active compounds read high, % at 25 µM; automated patch clamp current; shares compounds with KCNQ2 enhance;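 active means current increase at least 3 SD of the untreated controls above them in both duplicate recordings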
Active calls of the source: *; i = inactive; . = no result shown.

SMILES	KCNQ2 enhance	KCNQ2 inh	Kir21 confirm	HEK293 ctr	others
CCOC(=O)Cc1csc(NC(=O)COc2c(C)cccc2C)n1	.	i	.	.
CN(C)CCCN1c2ccccc2Sc2ccc(Cl)cc21	0.4	i	28%*	i
O=C(NC(=S)N1CCc2ccccc21)c1ccccc1Cl	8.9*	i	i	i	CHO-K1 Tl ctr=14*;KCNQ1 pot spec=-12;KCNQ2 pot confirm=62*;Kir21 spec=-14;KCNQ2 W236L MoA=i
O=C(OCC(=O)N1CCOCC1)c1ccccc1Cc1ccccc1	.	i	.	.
CCc1ccc2c(c1)C1(NN=C(c3ccc(C)cc3)S1)C(=O)N2 (centres undefined)	.	i	.	.
O=C(N/N=C/c1ccccn1)c1cc(Br)ccc1O	7.3*	i	i	228%*	CHO-K1 Tl ctr=-14;KCNQ1 pot spec=0;KCNQ2 pot confirm=44*;Kir21 spec=-24;KCNQ2 W236L MoA=i
Cc1ccc(/C=C(\C#N)C(=O)Nc2c(C)cccc2C)s1	.	i	.	.
Cc1ccc(CSc2nnc([C@@H]3CCCN3C(=O)OC(C)(C)C)o2)cc1	.	i	50%*	66%*
O=C(OCc1nnc(-c2ccccc2)o1)c1ccc(-n2cnnn2)cc1	0.35	i	.	.
CCC(=O)c1ccc(OCC(O)CNC(C)c2ccccc2)cc1 (centres undefined)	0.04	i	.	.
CN(C)CCCN(C(=O)c1ccc2c(c1)OCCO2)c1nc2ccc(Cl)cc2s1	.	i	54%*	i
COc1ccc(OC)c(NC2c3ncccc3C(=O)N2Cc2ccco2)c1 (centres undefined)	0.2	i	.	.
O=C1c2ccccc2C(=O)N1CC1c2ccccc2CCN1C(=O)CN1CCOCC1 (centres undefined)	.	i	.	.
O=C(c1ccc2oc(CCc3ccccc3)nc2c1)N1CC[C@H](O)C1	.	i	.	.
Cc1ccc(Cl)cc1NC(=O)C1CC1c1ccccc1 (centres undefined)	6.2*	i	i	i	CHO-K1 Tl ctr=-14;KCNQ1 pot spec=-13;KCNQ2 pot confirm=-1;Kir21 spec=-39;KCNQ2 W236L MoA=i
Cc1ccc(CNC(=O)c2cn(C3CCCCC3)c(=O)c3c2c2ccccc2n3C)o1	.	i	.	.
CCN(Cc1ccccc1)C(=O)c1ccc(C(=O)N(CC)Cc2ccccc2)cc1	.	i	.	.
CC(NC(=O)c1ccc(Br)cc1)c1ccccc1 (centres undefined)	2.6	i	.	.
Oc1ccc(Cc2ccc(Cl)cc2)c(O)c1	5.6*	i	i	i	CHO-K1 Tl ctr=106*;KCNQ1 pot spec=-9;KCNQ2 pot confirm=-10;Kir21 spec=-48
Cc1nc(C(=O)Nc2cccc(Cl)c2)nn1-c1cc(OC(C)C)c(Cl)cc1Cl	.	i	.	.
N#Cc1c(NC(=O)CSc2ncnc3c2cnn3-c2ccccc2Cl)sc2c1CCCC2	.	i	.	.

Bioassay records (PubChem)
